Results on 29 compounds are retold here after PubChem BioAssay AID1851 (National Center for Advancing Translational Sciences (NCATS), 2009).

Among all 16,000 compounds or so, about 2,600 (16%) were called active. Inconclusive results (about 20%) are left out. The call rests on the fitted dose curve; in most records, active means well fitted curve in the direction sought with a large enough effect; inconclusive means small, poorly fitted or top-dose-only effect, or effect the other way; inactive means no such curve, though single readings can be large or run the other way. A selection follows.
On the % scale 0 is the no-effect control and ±100 the full control effect.

The target of this experiment is Cytochrome P450 2D6 (Homo sapiens) (UniProt P10635). Nature of the experiment: Cytochrome panel assay with activity outcomes. To be noted: recombinant CYP, pro-luciferin dealkylation, luminescence, p450-cyp2d6; series mostly up to 57.1 µM; activity, negative = inhibition: at the top concentration.
Sequence of Cytochrome P450 2D6 (Homo sapiens) (P10635 whole entry, looked up): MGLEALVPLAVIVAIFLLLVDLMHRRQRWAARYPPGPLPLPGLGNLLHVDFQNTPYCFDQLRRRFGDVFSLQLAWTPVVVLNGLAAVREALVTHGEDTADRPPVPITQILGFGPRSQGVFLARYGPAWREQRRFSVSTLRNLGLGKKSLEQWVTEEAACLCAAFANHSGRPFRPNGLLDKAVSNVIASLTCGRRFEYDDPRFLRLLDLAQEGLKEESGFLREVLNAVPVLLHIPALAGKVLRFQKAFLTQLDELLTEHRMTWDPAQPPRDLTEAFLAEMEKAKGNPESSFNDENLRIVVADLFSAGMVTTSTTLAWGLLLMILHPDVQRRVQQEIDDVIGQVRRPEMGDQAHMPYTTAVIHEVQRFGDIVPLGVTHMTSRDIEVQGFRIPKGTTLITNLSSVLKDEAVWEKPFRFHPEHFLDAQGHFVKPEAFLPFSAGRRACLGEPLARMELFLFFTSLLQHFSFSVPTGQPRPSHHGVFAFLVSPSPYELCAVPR
As to `O=C(O)C[C@H](S)C(=O)O`, the “activity, negative = inhibition” value is -2.12% [at 11.4 µM] (inactive). As a reminder, the AC50 is the midpoint of the concentration-response curve, whichever way the signal moves. On to `CS(=O)(=O)Nc1cccc(-c2nc(NCc3cccnc3)c3ccccc3n2)c1`, for which the AC50 is 20 µM (active). For the compound `FC(F)(F)c1ccccc1-c1nccc(NCc2cccs2)n1`, the AC50 is 25.1 µM (active). The same measure, in the same setting: with `COc1ccc(-c2cc(=O)c3c(O)cc(O)cc3o2)cc1` the figure was 12.6 µM (active). `O=C=Nc1ccc(Cc2ccc(N=C=O)cc2)cc1` (tested in a mixture with another compound): the activity, negative = inhibition was 6.78% [at 11.4 µM] (inactive).

Turning to `O=C(NCC1CCCO1)c1cc(-c2ccc(Cl)cc2Cl)on1` (centres undefined), the “activity, negative = inhibition” value is -13.5% (inactive). In the case of `CCC(=O)NNC(=O)CCC(=O)Nc1ccccc1`, the “activity, negative = inhibition” value was 18% (inactive). On the same count and under the same terms, the same measure for `N#Cc1cccc(-c2cc(-n3ccnc3)ncn2)c1`: -20.9% (inactive); for `CCOC(=O)C(NC(=O)CC)(Nc1sc2c(c1C(=O)OC)CCN(C)C2)C(F)(F)F` (centres undefined): -1.69% (inactive).

For `Cc1ccc(OCCCC(=O)Nc2ccccc2C(F)(F)F)cc1`, the “activity, negative = inhibition” value was -17.2% (inactive). As for `O=C(O)CCCCCn1c(SCC(=O)N2CCCC2)nc2ccsc2c1=O`, the “activity, negative = inhibition” value is 3.57% (inactive). Regarding `COC(=O)C/C=C\[C@@H](C)[C@@H](/C=N\OC[C@@H]1O[C@H](c2ccccc2)C=C[C@@H]1Oc1ccc(OC)cc1)NS(=O)(=O)c1ccc(C)cc1`, the activity, negative = inhibition is -14% [at 11.4 µM] (inactive). As to `CCCOc1ccc(Cn2c(C)nc([N+](=O)[O-])c2SCC(O)COC)cc1[N+](=O)[O-]` (centres undefined), the AC50 is 12.6 µM (active). Take `CS(=O)(=O)N1CCC2(CC1)CN(c1ccccc1)C2`: the AC50 was 1.26 µM (active). Take `CCOC(=O)c1nc2sc(C)c(C)c2c(=O)[nH]1`: the “activity, negative = inhibition” value is 6.61% (inactive). Turning to `CC1(C)CC(=O)C(C=NCCN2CCN(C(=S)Nc3ccc(F)cc3)CC2)=C(O)C1`, the “activity, negative = inhibition” value was -0.562% (inactive).

For `COc1ccccc1C(OC(=O)c1cccs1)C(=O)NCC1CCCO1` (centres undefined), the “activity, negative = inhibition” value is -3.85% (inactive).

Consider `C=CCN1CCc2cc(O)c(O)cc2[C@H](c2ccccc2)C1`, for which the half-maximal activity concentration (AC50) is 0.398 µM (active).

For `COc1ccccc1CN1CCC2(CC1)CCN(C(=O)c1c(C)noc1C)CC2`, the AC50 was 7.94 µM (active). With `CCOC(=O)c1cnn(-c2nc(-c3ccc(F)cc3)cs2)c1C(F)(F)F`, the “activity, negative = inhibition” value was -14.3% (inactive). Consider `Cc1cccc(-n2c(Cn3nc(C)c([N+](=O)[O-])c3C)n[nH]c2=S)c1`, for which the “activity, negative = inhibition” value was 3.45% (inactive). The same measure, in the same setting: with `CCOC(=O)c1c(NC(=O)Cn2nc([N+](=O)[O-])c(Br)c2C)sc2c1CCC(C)C2` (centres undefined) the figure was 1.74% (inactive).

For the compound `Cc1nc(-c2cccnc2)sc1C(=O)Nc1ccc(F)cc1F`, the “activity, negative = inhibition” value was -13.3% (inactive).

For the compound `COCCn1c(=O)[nH]c2cc(C(=O)N3CCN(c4ccccc4OC)CC3)ccc2c1=O`, the “activity, negative = inhibition” value was -8.01% (inactive). Same read-out and setting: with `C/C(CC/C(C)=N/O)=N/O` the figure was 8.85% [at 11.4 µM] (inactive). For `O=C1CC(=Nc2ccccc2)NN1c1ccccc1`, the “activity, negative = inhibition” value is -10.4% (inactive). Turning to `CCN(CC)c1ccc(SS(=O)(=O)O)cc1`, the “activity, negative = inhibition” value was -13% (inactive).

Consider `CCC(=S)/C=C1\Sc2ccccc2N1CCCS(=O)(=O)O`, for which the “activity, negative = inhibition” value was -2.63% (inactive). Turning to `CCS(=O)(=O)N1CCC(C(=O)NCc2ccccc2OC)CC1`, the “activity, negative = inhibition” value was -5.28% (inactive).
